Rows were chosen to be rich in hits. Some 3.2% of all compounds tested hit in one or more screens of this group.
p53null 39C tox = p53 null cell cytotoxicity, nonpermissive temperature; H1299 p53-null (neo) cells, 39C, ATPlite viability, 24 h; Potency, µM (titrated, usually from 46.1 µM), inactives show at the top dose activity, negative = cell killing, usual class: cytotoxic; actives 0.97% (n = 55,000); AID 904;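 note: 0% = DMSO only and -100% = full killing by 100 µM tamoxifen; nearly all actives have a fitted effect of over 50% in size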
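H1299 lung cancer cells, p53-null (H1299-neo) or expressing p53 A138V (H1299-p53A138V), were plated overnight at 37C, then exposed to compounds at up to 46 uM for 24 hr at 39C. Viability was read by ATP-based luminescence.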
p53null 32C tox = selectivity test: cytotoxicity in p53 null cells, permissive temperature. H1299-neo p53 null cells, ATP luminescence, 24 h, 32C. actives 0.62% (n = 55,000). Potency, µM (highest dose often 46.1 µM), for inactives: top-dose activity change, negative = cytotoxicity, usual class: cytotoxic;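 note: 0% = DMSO only and -100% = full killing by 100 µM tamoxifen; nearly all actives have a fitted effect of over 55% in size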
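Cells lacking p53 (H1299-neo) are plated at 600 per well and allowed to settle overnight at 37C. Test compounds (up to 46 uM) are added and held 24 hours at 32C, then ATP is quantified by luminescence.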
mTORC1 inh = inhibitors of mTORC1 signaling in Tsc2-/- p53-/- MEF cells; AID 493208; Potency, µM (titrated, usually from 38.3 µM), for the others: top-dose activity change, negative = inhibition, most hits filed as inhibitors; actives 0.78% (n = 44,000); Tsc2-/- p53-/- MEF, phospho-rpS6 immunofluorescence/PI, 24 h;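 note: plate controls were DMSO for no effect and rapamycin for full effect; nearly all actives have a fitted effect of over 50% in size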
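Immunofluorescence of rpS6 phosphorylation in Tsc2-/-, p53-/- MEFs after 24 h compound exposure, normalized to propidium iodide signal. Activity is expressed as % positive cells, thresholded with 7.5 nM rapamycin.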
S16 F2sN tox = cytotoxicity in S16 Pmp22-F2sN Schwann cells | actives 0.48% (n = 43,000) | S16 Pmp22-F2sN Schwann cells viability, CellTiter-Glo, 24 h | Potency, µM (doses to about 57.5 µM), for the others: at the top dose activity change, negative = cytotoxicity, usual class: cytotoxic | AID 1508642; note: nearly all actives have a fitted effect of over 65% in size
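S16 Pmp22-F2sN Schwann cells (500-1,000/well) in phenol-red-free DMEM with 10% FBS received 23 nL compound by pin tool for 24 h at 37 °C. Viability was then read as CellTiter-Glo luminescence after 15 min at room temperature.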
PMP22 txn = modulators of PMP22 gene transcription in S16 Schwann cells. S16 Pmp22-F2sN Schwann cells (luciferase reporters placed in the Pmp22 gene), FLuc/NLuc coincidence luminescence, 24 h. Potency, µM (top dose mostly 57.5 µM), for inactives: at the highest dose activity change, negative = inhibition, most hits filed as inhibitors. actives 2% (n = 43,000). AID 1508649; active = clear falling dose curves in both reporters; inconclusive = both reporters move, but less clearly or upward; inactive = either reporter flat; the % is the NLuc reporter signal
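S16(c9) Schwann cells with FLuc/NLuc coincidence reporter in the Pmp22 3' UTR; compounds pin-transferred, 24 h at 37C. Dual-luciferase read: FLuc first, then NLuc after Stop&Glo, each 10 min at room temperature.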
* = called active by the depositor; ? = inconclusive; · = not tested or not shown. Unless noted, calls come from the whole dose curve; as a rule, active = well fitted curve in the direction sought with a large enough effect; inconclusive = small, poorly fitted or top-dose-only effect, or another doubt; inactive = no such curve, though single readings can be large; an effect the other way counts as inactive or inconclusive. Unless noted, % is set by controls: 0 for no effect and ±100 for the full control effect; potency is the fitted concentration of half-maximal effect.

SMILES	p53null 39C tox	p53null 32C tox	mTORC1 inh	S16 F2sN tox	PMP22 txn
O=C(NCCc1nc2ccccc2n1Cc1ccc(Cl)cc1Cl)c1ccco1	?	0.5%	20.7µM*	5.2%	?
Cc1c(Cl)ccc2sc(NC(=O)c3ccc(S(=O)(=O)N4CCCC4)cc3)nc12	-11.2%	0.4%	0.6%	8.3%	9.9%
O=C(Cn1cc(SCc2ccc(F)cc2)c2ccccc21)N1CCCCCC1	-14.4%	8.3%	?	?	-43.1%
Cc1ccc(-c2nc3ccccc3[nH]2)cc1NC(=O)COc1ccccc1[N+](=O)[O-]	?	?	2.33µM*	-29.3%	?
Cn1ncc(C(=O)N2CCN(c3ccccc3)CC2)c1C1CCN(C(=O)OC(C)(C)C)CC1	-3.2%	6.0%	0.4%	-1.5%	-17.9%
O=C(Nc1nnc2n1CCS2)c1cc(C(F)(F)F)cc(C(F)(F)F)c1	16.2%	7.3%	0.2%	?	8.91µM*
Cc1cccc(-n2ncc3c(Nc4c(C)cc(C)cc4C)ncnc32)c1	7.0%	24.6%	?	-18.0%	-29.4%
COc1ccc(C)cc1NC(=O)Cn1c(=O)ccc2cc(S(=O)(=O)N3CCC(C)CC3)ccc21	8.7%	4.9%	?	-19.9%	?
NS(=O)(=O)c1ccc(CCNC(=O)c2nc(SCc3ccccc3F)ncc2Cl)cc1	7.6%	-6.5%	1.0%	-0.2%	6.5%
O=C(c1ccc2c(c1)N(Cc1cccc(F)c1)C(=O)c1ccccc1S2)N1CCCC1	25.0%	17.3%	0.7%	-8.3%	-11.2%
COc1ccc(OC)c(NC(=O)CSc2c3c(nc4cc(Cl)ccc24)CCCC3)c1	57.5%	-5.4%	3.2%	?	?
CCCn1c(/C=C/c2ccccc2)nc2ccccc21	?	15.8µM*	-8.3%	-4.6%	-11.2%
Cn1c(=O)oc2cc(S(=O)(=O)N3CCC(C(=O)N4CCN(c5cccc(Cl)c5)CC4)CC3)ccc21	13.0%	34.1%	-16.5%	?	?
O=C(/C(C=Nc1ccc(Br)cc1)=C(/O)c1ccco1)C(F)(F)F	?	5.01µM*	·	·	·
NC(=O)c1ccccc1N/C=C/C(=O)c1cccs1	11.2µM*	12.6µM*	·	·	·
CCCCNC(=O)C1CCN(Cc2nc(-c3ccc(OC)c(OC)c3)oc2C)CC1	-22.4%	1.1%	-23.8%	19.4%	-5.2%
Cc1ccc(-c2cc(C(=O)NCc3cnn(C)c3C)c3ccccc3n2)cc1C	0.794µM*	?	-6.7%	1.0%	-39.3%
CCc1ccc(Cn2c(CNS(=O)(=O)c3ccc(C)c(C)c3)nc3cccnc32)cc1	-2.4%	3.9%	-0.5%	-6.2%	-4.3%
CC(C)(C)c1ccc(C2=NC(C)(C)N(CC(=O)Nc3ccc(F)c(F)c3)C2=O)cc1	12.6µM*	2.8%	0.6%	-12.3%	?
O=C(Nc1cccc(C(F)(F)F)c1)c1cc(CN2CCOCC2)on1	-18.4%	-11.4%	-4.2%	-0.3%	6.5%
O=C(NCCCc1ccccc1)C1CC(=O)N(c2ccc3c(c2)OCCO3)C1 (configuration not stated)	12.7%	6.5%	·	·	·
CCOC(=O)c1c(-c2ccccc2)oc2ccc(N(C(C)=O)S(=O)(=O)c3ccccc3)cc12	-11.6%	6.0%	5.9%	·	·
CCc1ccc(NC(=O)C2CCC(CNS(=O)(=O)c3ccc4c(c3)CC(C)N4C(C)=O)CC2)cc1 (configuration not stated)	-9.9%	-0.6%	?	-3.9%	-24.4%
CCOc1ccc(NC(=O)c2sc3nc4c(cc3c2N)CN(Cc2ccccc2)CC4)cc1	-14.2%	-4.9%	-6.4%	-0.1%	-3.0%
Cc1ccc(CNC(=O)c2cccc(Nc3nc4ccccc4n4nnnc34)c2)cc1	-22.7%	-12.3%	-0.1%	8.91µM*	11.3µM*
SMILES	p53null 39C tox	p53null 32C tox	mTORC1 inh	S16 F2sN tox	PMP22 txn
CCOc1ccc(N/C=C/C(=O)c2ccccc2)c([N+](=O)[O-])c1	·	6.31µM*	·	·	·
COc1cc(O)ccc1-c1nc2ccc(Br)cn2c1Nc1ccccc1C	20µM*	?	-11.3%	2.2%	?
Cc1ccc(C2c3c(-c4ccccc4O)n[nH]c3C(=O)N2CCCO)cc1 (configuration not stated)	10.8%	6.9%	?	-5.0%	-16.0%
COc1ccc(NCc2cc3cc4c(cc3n(CC(=O)Nc3ccc(C)cc3)c2=O)OCO4)cc1	22.7%	13.0%	0.6%	3.1%	?
CC(=O)Nc1ccc(NC(=O)c2csnn2)cc1	-3.5%	-7.3%	-6.1%	-3.2%	2.7%
Cc1nn(Cc2ccc(Cl)cc2Cl)c(C)c1NC(=O)CCl	12.6µM*	5.1%	·	·	·
CCOc1ccc(NC(=O)Cn2c(=O)n(CCCCCC(=O)NCc3ccccc3)c(=O)c3sccc32)cc1	-19.9%	-12.8%	?	20µM*	?
CCOc1ccccc1CNC(=O)c1oc2ccc3c(c2c1C)C(=O)CC(C)(C)O3	6.5%	?	0.5%	?	?
Cc1ccc(Sc2ccc(N3CCCC(C(=O)Nc4ccc(F)c(Cl)c4)C3)nn2)cc1 (configuration not stated)	1.0%	3.3%	-9.0%	10.7%	-44.2%
Cc1ccc(C2c3c(-c4cc(C)ccc4O)n[nH]c3C(=O)N2Cc2ccco2)cc1 (configuration not stated)	?	17.8µM*	?	?	?
CSc1n[nH]c(NCc2ccc(C)cc2)n1	11.2µM*	20µM*	·	·	·
CC(C)c1nc2ccc(C(=O)NC(C)c3ccccc3)cc2o1 (configuration not stated)	25.0%	0.5%	-10.6%	?	-3.0%
O=S(=O)(c1ccc(Br)cc1)c1nnn2c1nc(Nc1cccc(C(F)(F)F)c1)c1sccc12	10.9%	2.2%	3.7%	-5.2%	?
Cc1ccc2nc(-c3cccc(N)c3)[nH]c2c1	?	12.6µM*	·	·	·
Cc1ccc(-n2ncc3c(N4CCCCCC4)ncnc32)cc1C	-11.4%	10µM*	13.2%	18.5%	6.4%
O=C(NCCCc1nc2ccccc2n1Cc1ccc(Cl)cc1Cl)c1ccco1	-0.1%	0.9%	-1.8%	·	·
Cc1cccc(-n2cnc3cc(C(=O)NC4CCCCCC4)ccc32)c1	4.9%	44.1%	9.27µM*	?	?
